From the supplement of paper PMC3334620
Over roughly 33,000 sequences, “E-score (-0.5 to 0.5)” has its median near -0.012; the highest 2% begin near 0.29. The sample holds the highest values, similar sequences and a random draw of the others, so the mix is not that of the screen.

The sequences below were run against T1, Ybr033w (UniProt P38073) (assay: PBM E-score (8-mer binding enrichment) (E-score (-0.5 to 0.5)); higher = stronger / more preferred TF binding). Conditions: protein concentration: 200 nM; construct: GST-full length.
T1 sequence: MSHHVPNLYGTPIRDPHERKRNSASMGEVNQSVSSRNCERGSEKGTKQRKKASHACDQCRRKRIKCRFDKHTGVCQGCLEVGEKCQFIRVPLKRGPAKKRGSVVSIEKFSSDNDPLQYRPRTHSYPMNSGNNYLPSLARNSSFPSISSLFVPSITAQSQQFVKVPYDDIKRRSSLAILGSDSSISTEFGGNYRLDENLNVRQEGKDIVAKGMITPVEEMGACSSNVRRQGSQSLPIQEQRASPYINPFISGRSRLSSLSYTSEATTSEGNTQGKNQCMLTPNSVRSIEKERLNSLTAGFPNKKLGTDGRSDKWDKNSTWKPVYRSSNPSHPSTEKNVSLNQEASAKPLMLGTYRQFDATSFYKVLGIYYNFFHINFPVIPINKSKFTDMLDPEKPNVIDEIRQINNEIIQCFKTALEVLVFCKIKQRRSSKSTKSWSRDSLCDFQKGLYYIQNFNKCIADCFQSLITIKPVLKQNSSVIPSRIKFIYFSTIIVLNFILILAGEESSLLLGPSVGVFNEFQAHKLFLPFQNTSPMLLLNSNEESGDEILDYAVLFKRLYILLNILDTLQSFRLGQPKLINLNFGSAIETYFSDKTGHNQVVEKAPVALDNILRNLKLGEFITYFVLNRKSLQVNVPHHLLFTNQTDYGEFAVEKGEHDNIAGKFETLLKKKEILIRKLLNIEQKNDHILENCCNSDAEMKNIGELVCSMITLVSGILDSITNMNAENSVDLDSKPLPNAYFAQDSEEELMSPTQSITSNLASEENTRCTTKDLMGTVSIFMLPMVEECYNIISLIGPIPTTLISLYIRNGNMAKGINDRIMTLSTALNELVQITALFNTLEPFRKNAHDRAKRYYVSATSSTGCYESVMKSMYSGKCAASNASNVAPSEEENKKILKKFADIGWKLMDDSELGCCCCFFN
Experimental: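 Universal 'all 10-mer' protein binding microarrays (Agilent AMADID 015681) probed with GST-tagged S. cerevisiae TFs (full-length or DBD) made by in vitro transcription/translation (PURExpress), about 100-200 nM. Bound TF was detected with fluorescent anti-GST. Each ungapped 8-mer (which stands for itself and its reverse complement) is scored by the PBM enrichment score (E-score), a modified Wilcoxon-Mann-Whitney statistic from -0.5 to +0.5, computed with the Universal PBM Analysis Suite. Scale: above 0.35 generally sequence-specific binding.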

Sequence	PBM E-score
ATAATTAC	0.353
AAGATAAA	0.257
ACAATTAC	0.202
CGGGAAAA	0.298
ATAGTGGA	0.0933
AGCCCTCG	-0.314
ACGATCTA	-0.0695
GATCTAGA	0.0239
CGAGGCAC	-0.109
CGACTGCA	-0.126
ATACCTAA	0.316
CCAAGCGA	-0.0712
CATTGATC	0.236
AAGCGCAT	-0.0621
GCATTATA	0.0824
ACTAATAG	0.2
CTCATTAA	0.23
ACCATCAA	0.137
AATGTCAA	0.00312
ACGGATCA	0.236
ATAAATAC	0.211
ATGTTCCC	0.199
ACCGGTCA	-0.2
ATATTGAA	0.189
TCTATTCA	0.167

Sequence	PBM E-score
ATAACAAA	0.29
GTGTGTGA	0.0756
AACGGCTC	-0.0166
AAGTGAAA	0.29
ATGTGCTA	0.208
CCAGCGAC	-0.116
CATTGGGC	-0.222
GAATTCTA	0.176
AGCGTTGC	-0.0711
CAACAAAC	0.161
AATTACTC	0.328
CATTAACA	0.139
ATTCGCCG	0.0215
GATCTTCC	0.33
ATAATTTC	0.314
GCGAGGAA	0.125
AGATGAAC	0.131
TATTACAA	0.307
ACAAATTA	0.328
CAAAATTG	0.0527
CCATCTGA	0.0862
AAATTGTT	0.317
GCGAACAA	0.183
CTCCACAA	0.0525
ACGGATTA	0.233

Sequence	PBM E-score
GAAAGTTA	0.218
GGGAAAAC	0.0792
ATTATATC	0.256
CTCAATAA	0.12
GACCTCCC	-0.249
AATTATTG	0.274
ACGAACAT	0.151
AAAAATTG	0.221
AATAAAAA	0.252
GTCTGACA	0.00461
AGAAATTG	0.281
ATAAATCG	0.218
AGATCTTG	-0.00564
GGAAATGA	0.133
TGATTAAA	0.27
GAGATTAA	0.182
ACCTGAAC	-0.219
CGCAGGTC	-0.168
AAAAAATT	0.237
TATTTCGA	0.357
GACTTAAA	0.0498
GTTGAGTA	0.127
AACTTAAG	0.0775
CCTATTAA	0.139
GGATTAAA	0.341

Sequence	PBM E-score
CCTACTTC	-0.0544
TCACCTAA	0.0978
ACCATCTC	-0.0025
AATTCTCC	0.293
ATCTACGC	0.0459
AGAATGGA	0.0873
GAGGAAAA	0.199
GAAAAACA	0.295
GAGCTGCA	-0.284
AATTTTGT	0.215
CGGATATA	0.345
AAACGCAG	-0.0761
CGTTATGC	0.0079
ATCTTGCA	0.294
GAAGACTC	-0.0221
CAAATATG	0.0991
AAGATTAA	0.289
AGTATACA	0.185
ATAAATAT	0.396
TATCAATA	0.257
AGGTTGAG	-0.167
AGACTAGC	-0.208
TATTAAGA	0.168
GATAAACC	0.236
CTTTTATC	0.232

Sequence	PBM E-score
CATAATTA	0.284
GATATTCA	0.12
AATAGGAA	0.29
CCTATTCG	-0.149
AGGTGCAG	-0.186
ATATTCCG	0.428
ACTTATGA	0.171
ACATTAAT	0.235
AGATCAAC	0.0509
TGCTATAA	0.0493
GAATAATA	0.395
AAAACTTC	0.176
AATCTACG	-0.0149
CCCAGTGA	-0.194
AGGAAAAG	0.038
ATGACAAG	-0.0461
CCCCCCCC	-0.45
ATATCTTA	0.281
ATTTTCCC	0.386
GGAAAACA	0.17
ACTTTTAG	0.0501
CGATAAAC	-0.148
AAACTCCG	0.17
AACTACTG	0.126
GACCAGGC	-0.164

Sequence	PBM E-score
GCATACTA	0.0596
ATTAACAC	0.368
ACTATTAG	0.111
AAGGAACA	0.283
TAAAACAA	0.177
AAGTGAAT	0.239
AAATTACC	0.164
CCCTTTCA	-0.19
TCGAACAA	0.138
ATCGTTTA	0.307
GAGTAATC	0.132
ATTCGAGA	0.023
ACAGCTAG	-0.105
TACTACTA	0.335
CCACTTAC	0.0573
GCTATTAA	0.201
ATCGAGCG	-0.089
AACTCAAT	0.0866
ACTTCATG	-0.118
CGGAAGAG	-0.108
ACTAGTCG	-0.166
AAGAAAAT	0.331
GGTGAGAC	0.0001
GGAATTAA	0.349
ATATTGAT	0.39

Sequence	PBM E-score
AAGCGACG	-0.285
AATCCAAG	0.228
GGGTGAGA	-0.224
ATGAAGAG	0.0478
ACTGAACC	0.00627
CTCCAGAA	-0.0883
AAAAATAG	0.296
AAAGATCC	0.3
AAGCGCAG	0.127
ATAATAGA	0.223
AAATTTGT	0.303
CGAAGAAA	0.156
TCATTAAA	0.319
ACCTTGAA	0.102
ACAAAGTC	0.0213
TATTTGGA	0.082
ATTAATCG	0.166
GCCATTTA	-0.0426
TGTGGAAA	0.291
AATAAAAG	0.0821
AGTCACAT	0.0586
AATTTTTA	0.256
ATTATCCG	0.469
ACCAATAA	0.107
AAATGATT	0.273

Sequence	PBM E-score
ACGGTAGC	-0.123
TCCATACA	0.0807
AGGAATAG	0.134
GAATATTC	0.344
CGGGAAAC	0.0713
CTTACTAA	0.143
AACTATAT	0.335
GATGATCC	0.4
ATGATCCG	0.412
AAAAACCT	0.307
CTTAAACA	0.104
AAATTCTA	0.217
CGGGTAGA	-0.0322
ATTCGGAA	0.269
GAATAACA	0.367
ATATTTGC	0.222
GATAATAA	0.194
CTTTGTTC	0.111
AAACTTCC	0.068
AAAGTTCC	0.132
ATCTTTAC	0.203
GGACCACA	-0.00774
GAGGCCTC	-0.37
CAGTTATA	0.074
GGAAAACC	-0.11

Sequence	PBM E-score
AACAAGAT	0.221
ATTAACCG	0.295
AATAGGAC	0.0355
ACACTCAC	0.0907
ATTACAGA	0.141
AGCAGAGC	-0.0843
ACTTGTTC	0.25
AATAGTAG	0.201
GTTTGATA	0.177
AATAGGAG	-0.253
ATGTATTG	0.266
CGTTCTAC	0.00885
AATAGTGC	0.123
CGATTATC	0.07
AATAAACT	0.221
GTAATATA	0.299
AGTAAGAA	0.208
ATATTCAA	0.3
CTTTATTA	0.191
CTATAATA	0.156
GGAACATA	0.313
AGTTACCG	0.0592
TATTCCGA	0.398
AAATAATA	0.344
GGCCAATA	-0.0498

Sequence	PBM E-score
ACCTCAGG	-0.12
CAGGCTGC	-0.118
CTAAAGAA	0.0669
AGGATAAT	0.36
ACAGCCCG	-0.175
CATTATCA	0.138
CTTAATAA	0.182
GCAAAATA	0.287
AATATATA	0.277
AATAATCC	0.439
TCCAGACA	-0.127
GGGTAAGA	-0.154
AAATAGTT	0.227
AAAAAAAT	0.248
ATAATTTG	0.35
ACCGCACT	-0.0787
ATCCACAT	0.224
CATCTATA	0.188
TGAATTAA	0.226
CAACGATA	0.187
TAAATATA	0.353
TAGCGTGA	0.00864
ATTTGTTA	0.185
TAATATTA	0.342
AGCTCTGA	-0.0863

Sequence	PBM E-score
GGCCTTGA	-0.0647
TGGAGAAA	0.133
ACACCGTC	-0.0477
ACAAATAA	0.265
AAAGATAC	0.12
GTGCGACA	-0.235
AACTATAG	0.104
CGCGAGCA	-0.12
TATCTCAA	0.32
AAAGTTGG	0.0498
AACGCGAT	0.0217
AATAGTAT	0.293
TATAAAAA	0.253
CCACAAAC	0.077
AAATTTCA	-0.0112
AAAATACA	0.254
ACTTTGGA	0.156
GATGCTAC	0.0488
ATCGCTAA	0.0959
ATCGTTAA	0.24
AATAACCC	0.203
CAGATATA	0.175
GTAATGGA	0.163
CCAAGTCA	-0.0141
ACTATCCC	-0.24

Sequence	PBM E-score
GTGCGGTA	-0.0389
AAATTAAC	0.251
ATATTACG	0.333
GCGATACA	0.0586
AAAAATCC	0.287
TAGATTGA	0.233
CAGAGCGA	0.105
CTATGCGA	-0.0724
AGTGAAGC	-0.0225
CGGACAAG	-0.0192
ATATTAAA	0.355
ATTAAAAA	0.297
AAGTTAAC	0.224
AGGCAGTG	-0.0313
GTAGTAAA	0.188
GCGAGACA	-0.0827
TATTAACA	0.291
GAAAAAAC	0.265
TGTCCACA	0.134
GTAACCAC	-0.255
CCCGGAAA	0.192
ACCACCGC	-0.197
AATTCCGG	0.154
AACATCAA	0.319
CAGCAGAC	-0.106

Sequence	PBM E-score
GCTATATA	0.194
GGACCAGA	-0.0563
CGGATGAG	-0.0297
AACTGAGA	0.0375
ATATAGGG	-0.00433
ACTAATAC	0.228
ATTAATGG	0.289
AATATAAT	0.236
CCGTCGAG	0.102
AGTAATTA	0.232
TTACAAAA	0.268
ATCTTCCA	0.249
ATCAATAG	0.178
AACAAGGA	0.12
GCGGGACA	-0.243
ACTAACGG	-0.0153
ATTAACCC	0.237
GAAAATCC	0.308
CAAGTTAA	0.068
ATTTGTTC	0.44
CAATTATC	0.365
CCGGAAGG	0.0448
GGAGAGAC	-0.0678
AACAAACT	0.341
CCGGAATC	-0.0781

Sequence	PBM E-score
AGTAGTTA	0.0431
CACACTAG	0.0753
GATATGGC	-0.161
AATGATAT	0.298
CTCGTCTA	-0.0771
ATATTATC	0.265
CCGGAAAC	0.14
GTGGATAA	0.169
GTTCATTA	0.221
CGTGTGAG	-0.225
GGTAATAA	0.228
GCTTTCCC	-0.253
ACCTTTAA	0.126
AGCACACA	-0.0313
GCAATATA	0.123
AGGAGCGG	-0.359
AGTACAAG	0.0813
GTCCAGAC	-0.308
AGAAGACG	0.123
